According to PubChem BioAssay AID1159580 (chemical genetic matrix, 2015):
Where “and” joins values, the source holds several entries; their conditions need not be identical. Equal values may be shown once. Out of some 5,500 compounds screened, about 2,000 (36%) were called active. Inconclusive results (about 18%) are left out. No stated cut-off is given here; in the data, active means normalized growth mostly below about 0.91 (no sharp cut-off); inconclusive means no clear call, values can overlap the other calls; inactive means mostly above about 0.92. The list shows a part of the results.

Test: chemical genetic growth profiling, strain panel (AID 1159580);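 further: tested at 20 µM; growth read once vehicle control cultures reached saturation at 30 °C; 1 = growth at the plate median or of vehicle wells; lower values mean less growth of the strain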
Details: S. cerevisiae deletion strains, growth OD

Measured: normalized growth

OC[C@@H](O)[C@@H](O[C@@H]1O[C@H](CO)[C@@H](O)[C@H](O)[C@H]1O)[C@H](O)[C@@H](O)CO
inactive: locus YAL013W, strain DEP1, active compounds read low 1.01 | locus YAL021C, strain ccr4, active compounds read low 0.998 | locus YAL026C, strain drs2, active compounds read low 0.982 | locus YAL030W, strain snc1, active compounds read low 0.993 | locus YBL061C, strain skt5, active compounds read low 1.01 | locus YBR009C, strain hhf1, active compounds read low 1 | locus YBR021W, strain FUR4, active compounds read low 1.03 | locus YBR023C, strain chs3, active compounds read low 1 | locus YBR171W, strain sec66, active compounds read low 0.989 | locus YBR229C, strain ROT2, active compounds read low 1.01 | locus YBR231C, strain swc5, active compounds read low 0.996 | locus YBR279W, strain paf1, active compounds read low 0.979 | locus YCL011C, strain gbp2, active compounds read low 0.989 | locus YCL016C, strain dcc1, active compounds read low 1.01 | locus YCL029C, strain bik1, active compounds read low 1.02 | locus YCL061C, strain MRC1, active compounds read low 1 | locus YCL069W, strain vba3, active compounds read low 0.972 | locus YCR088W, strain abp1, active compounds read low 0.989 | locus YDL005C, strain med2, active compounds read low 0.985 | locus YDL035C, strain GPR1, active compounds read low 1.03 | locus YDL040C, strain nat1, active compounds read low 0.989 | locus YDL074C, strain BRE1, active compounds read low 1.01 | locus YDL101C, strain DUN1, active compounds read low 1.01 | locus YDL134C, strain PPH21, active compounds read low 1.01 | locus YDL185W, strain tfp1, active compounds read low 1.01 | locus YDL192W, strain arf1, active compounds read low 1.01 | locus YDR001C, strain nth1, active compounds read low 0.996 | locus YDR069C, strain doa4, active compounds read low 0.981 | locus YDR101C, strain arx1, active compounds read low 1 | locus YDR137W, strain rgp1, active compounds read low 1 | locus YDR150W, strain NUM1, active compounds read low 0.998 | locus YDR159W, strain sac3, active compounds read low 0.986 | locus YDR162C, strain NBP2, active compounds read low 0.979 | locus YDR195W, strain ref2 0.958 | locus YDR297W, strain sur2, active compounds read low 0.992 | locus YDR318W, strain mcm21, active compounds read low 1.04 | locus YDR334W, strain swr1, active compounds read low 0.984 | locus YDR335W, strain msn5, active compounds read low 0.992 | locus YDR388W, active compounds read low 1.01 | locus YDR392W, strain spt3, active compounds read low 0.951 | locus YDR502C, strain sam2, active compounds read low 0.994 | locus YEL003W, strain gim4, active compounds read low 0.989 | locus YEL037C, strain rad23, active compounds read low 0.966 | locus YEL061C, strain CIN8 (second series), active compounds read low 0.977 | locus YEL061C, strain CIN8, active compounds read low 1 | locus YER015W, strain faa2, active compounds read low 1 | locus YER016W, strain bim1, active compounds read low 0.996 | locus YER110C, active compounds read low 1.02 | locus YER111C, strain swi4, active compounds read low 0.972 | locus YER155C, strain BEM2 (second series), active compounds read low 1.02 | locus YER155C, strain BEM2, active compounds read low 0.987 | locus YER167W, strain BCK2, active compounds read low 1.06 | locus YFR010W, strain ubp6, active compounds read low 0.969 | locus YGL078C, strain dbp3, active compounds read low 0.987 | locus YGL086W, strain mad1, active compounds read low 1.03 | locus YGL167C, strain pmr1, active compounds read low 1.01 | locus YGL173C, strain kem1, active compounds read low 1 | locus YGL227W, strain vid30, active compounds read low 0.99 | locus YGL240W, strain doc1, active compounds read low 0.99 | locus YGL248W, strain PDE1, active compounds read low 1.01 | locus YGL253W, strain hxk2, active compounds read low 0.999 | locus YGR078C, strain PAC10, active compounds read low 1.02 | locus YGR135W, strain pre9, active compounds read low 1.03 | locus YGR229C, strain SMI1, active compounds read low 1.02 | locus YGR252W, strain gcn5, active compounds read low 1.07 | locus YHR013C, strain ard1, active compounds read low 0.989 | locus YHR027C, strain rpn1, active compounds read low 1 | locus YHR030C, strain SLT2, active compounds read low 1 and 0.993 | locus YHR079C, strain IRE1 (second series), active compounds read low 1.01 | locus YHR079C, strain IRE1, active compounds read low 1.02 | locus YHR094C, strain hxt1, active compounds read low 1.01 | locus YHR129C, strain ARP1, active compounds read low 1.01 | locus YHR142W, strain chs7, active compounds read low 0.998 | locus YHR200W, strain rpn10, active compounds read low 1.02 | locus YIL066C, strain RNR3, active compounds read low 1.01 | locus YIL073C, strain SPO22, active compounds read low 1.1 | locus YIL125W, strain kgd1, active compounds read low 1.01 | locus YIR030C, strain dcg1, active compounds read low 1.01 | locus YJL092W, strain hpr5, active compounds read low 0.991 | locus YJL095W, strain BCK1 (second series), active compounds read low 1 | locus YJL095W, strain BCK1, active compounds read low 1.02 and 0.987 | locus YJL115W, strain asf1, active compounds read low 0.98 | locus YJL129C, strain trk1, active compounds read low 1.01 | locus YJL134W, strain LCB3, active compounds read low 1.01 | locus YJL154C, strain vps35, active compounds read low 0.984 | locus YJL164C, strain tpk1, active compounds read low 1 | locus YJL166W, strain qcr8, active compounds read low 0.998 | locus YJL168C, strain set2, active compounds read low 1.01 | locus YJL187C, strain SWE1 (second series), active compounds read low 1.01 | locus YJL187C, strain SWE1, active compounds read low 0.992 | locus YJR043C, strain POL32, active compounds read low 1.07 | locus YJR066W, strain TOR1, active compounds read low 0.95
